# Results as given in PubChem BioAssay AID1508601 (ICCB-Longwood Screening Facility, Harvard Medical School, 2020).
# The whole screen tested about 5,700 compounds, of which about 85 (1%) were called active. Rule as the data show it: active = p53-positive nuclei above about 36% (passing the limit was not always enough); inactive = the rest. What follows is part of a selection rich in actives, with near analogues and random picks from the rest.
# Tests used:
# [1] = nuclear p53 accumulation, HPV+ cells – imaging, p53-positive nuclei imaging, 24 h, 48 h (AID 1508601); settings: 24/48 h
# [2] = target: Cellular tumor antigen p53 (Homo sapiens) (UniProt P04637); assay: as above; settings: 24/48 h, stronger effect = higher value
# [3] = measured here: cell number at 24 h, concentration not given here
# [4] = measured here: cell number at 48 h, concentration not given here
# [5] = measured here: p53 positive nuclei at 24 h, concentration not given here
# [6] = measured here: cell number at 24 h, Library stock concentration: 10 mM
# [7] = measured here: cell number at 48 h, Library stock concentration: 10 mM
# [8] = Library stock concentration: 10 mM
# [9] = measured here: p53 positive nuclei at 24 h, Library stock concentration: 10 mM
# [10] = measured here: cell number at 24 h, Library stock concentration: 3.33 mM
# [11] = measured here: cell number at 48 h, Library stock concentration: 3.33 mM
# [12] = Library stock concentration: 3.33 mM
# [13] = measured here: p53 positive nuclei at 24 h, Library stock concentration: 3.33 mM
# Sequence of Cellular tumor antigen p53 (Homo sapiens) (P04637 whole entry, looked up): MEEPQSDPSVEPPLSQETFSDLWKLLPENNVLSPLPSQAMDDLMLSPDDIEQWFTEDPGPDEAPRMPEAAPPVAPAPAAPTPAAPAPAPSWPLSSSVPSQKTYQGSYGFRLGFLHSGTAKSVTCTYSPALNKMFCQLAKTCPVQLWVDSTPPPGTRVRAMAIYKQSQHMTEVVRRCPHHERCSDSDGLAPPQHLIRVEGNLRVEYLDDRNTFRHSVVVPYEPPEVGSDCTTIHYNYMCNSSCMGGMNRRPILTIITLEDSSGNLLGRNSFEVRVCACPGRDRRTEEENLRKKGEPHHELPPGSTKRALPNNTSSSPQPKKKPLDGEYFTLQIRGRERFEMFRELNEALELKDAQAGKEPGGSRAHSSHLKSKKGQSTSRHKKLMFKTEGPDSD
smiles,measurement,setting,value
O=C(Nc1ccc2nccnc2c1)c1csc(Cc2ccccc2)n1,"nuclei count, normalised",[1]; [3],101%
same,"nuclei count, normalised",[1]; [4],102%
same,"p53-positive nuclei, normalised",[2]; concentration not given here,0.478% (inactive)
same,"p53-positive nuclei, normalised",[2]; [5],0.426%
O=C(O)CCCCCCCCCCCNC(=O)NC12CC3CC(CC(C3)C1)C2,"nuclei count, normalised","[1]; measured here: cell number at 24 h, Library stock concentration: 46 uM",111%
same,"nuclei count, normalised","[1]; measured here: cell number at 24 h, Library stock concentration: 278 uM",105%
same,"nuclei count, normalised","[1]; measured here: cell number at 24 h, Library stock concentration: 1.67 mM",106%
same,"nuclei count, normalised",[1]; [6],101%
same,"nuclei count, normalised",[1]; [3],106%
same,"nuclei count, normalised","[1]; measured here: cell number at 48 h, Library stock concentration: 46 uM",111%
same,"nuclei count, normalised","[1]; measured here: cell number at 48 h, Library stock concentration: 278 uM",105%
same,"nuclei count, normalised","[1]; measured here: cell number at 48 h, Library stock concentration: 1.67 mM",103%
same,"nuclei count, normalised",[1]; [7],101%
same,"nuclei count, normalised",[1]; [4],113%
same,"p53-positive nuclei, normalised",[2]; Library stock concentration: 46 uM,-0.188% (inactive)
same,"p53-positive nuclei, normalised",[2]; Library stock concentration: 278 uM,0.036% (inactive)
same,"p53-positive nuclei, normalised",[2]; Library stock concentration: 1.67 mM,0.0433% (inactive)
same,"p53-positive nuclei, normalised",[2]; [8],0.0468% (inactive)
same,"p53-positive nuclei, normalised",[2]; concentration not given here,-0.166% (inactive)
same,"p53-positive nuclei, normalised","[2]; measured here: p53 positive nuclei at 24 h, Library stock concentration: 46 uM",-0.135%
same,"p53-positive nuclei, normalised","[2]; measured here: p53 positive nuclei at 24 h, Library stock concentration: 278 uM",-0.135%
same,"p53-positive nuclei, normalised","[2]; measured here: p53 positive nuclei at 24 h, Library stock concentration: 1.67 mM",0.0415%
same,"p53-positive nuclei, normalised",[2]; [9],-0.0737%
same,"p53-positive nuclei, normalised",[2]; [5],-0.144%
COC(=O)C=CC(=O)N(O)CCCCNCc1ccc(COC(=O)Nc2cccc3ccccc23)cc1,"nuclei count, normalised","[1]; measured here: cell number at 24 h, Library stock concentration: 80 uM",119%
same,"nuclei count, normalised","[1]; measured here: cell number at 24 h, Library stock concentration: 400 uM",118%
same,"nuclei count, normalised","[1]; measured here: cell number at 24 h, Library stock concentration: 2 mM",116%
same,"nuclei count, normalised",[1]; [6],97.3%
same,"nuclei count, normalised","[1]; measured here: cell number at 48 h, Library stock concentration: 80 uM",112%
same,"nuclei count, normalised","[1]; measured here: cell number at 48 h, Library stock concentration: 400 uM",113%
same,"nuclei count, normalised","[1]; measured here: cell number at 48 h, Library stock concentration: 2 mM",110%
same,"nuclei count, normalised",[1]; [7],92.8%
same,"p53-positive nuclei, normalised",[2]; Library stock concentration: 80 uM,-0.786% (inactive)
same,"p53-positive nuclei, normalised",[2]; Library stock concentration: 400 uM,-0.552% (inactive)
same,"p53-positive nuclei, normalised",[2]; Library stock concentration: 2 mM,-0.616% (inactive)
same,"p53-positive nuclei, normalised",[2]; [8],-0.57% (inactive)
same,"p53-positive nuclei, normalised","[2]; measured here: p53 positive nuclei at 24 h, Library stock concentration: 80 uM",-0.122%
same,"p53-positive nuclei, normalised","[2]; measured here: p53 positive nuclei at 24 h, Library stock concentration: 400 uM",-0.0743%
same,"p53-positive nuclei, normalised","[2]; measured here: p53 positive nuclei at 24 h, Library stock concentration: 2 mM",-0.0278%
same,"p53-positive nuclei, normalised",[2]; [9],-0.0473%
CC(=O)OC1C(=O)[C@]2(C)C(O)CC3OC[C@@]3(OC(C)=O)C2C(OC(=O)c2ccccc2)[C@]2(O)CC(OC(=O)C(O)C(NC(=O)c3ccccc3)c3ccccc3)C(C)=C1C2(C)C (stereo partly specified),"nuclei count, normalised","[1]; measured here: cell number at 24 h, Library stock concentration: 500 nM",124%
same,"nuclei count, normalised","[1]; measured here: cell number at 24 h, Library stock concentration: 1.5 uM",89.9%
same,"nuclei count, normalised","[1]; measured here: cell number at 24 h, Library stock concentration: 4.6 uM",58.2%
same,"nuclei count, normalised","[1]; measured here: cell number at 24 h, Library stock concentration: 13.7 uM",49%
same,"nuclei count, normalised","[1]; measured here: cell number at 24 h, Library stock concentration: 41 uM",47.4%
same,"nuclei count, normalised","[1]; measured here: cell number at 24 h, Library stock concentration: 123 uM",43.5%
same,"nuclei count, normalised","[1]; measured here: cell number at 24 h, Library stock concentration: 370 uM",42%
same,"nuclei count, normalised","[1]; measured here: cell number at 24 h, Library stock concentration: 1.111 mM",43.9%
same,"nuclei count, normalised",[1]; [10],33.4%
same,"nuclei count, normalised","[1]; measured here: cell number at 24 h, Library stock concentration: 3.333 mM",39.5%
same,"nuclei count, normalised",[1]; [6],44%
same,"nuclei count, normalised","[1]; measured here: cell number at 48 h, Library stock concentration: 500 nM",119%
same,"nuclei count, normalised","[1]; measured here: cell number at 48 h, Library stock concentration: 1.5 uM",71.2%
same,"nuclei count, normalised","[1]; measured here: cell number at 48 h, Library stock concentration: 4.6 uM",36.2%
same,"nuclei count, normalised","[1]; measured here: cell number at 48 h, Library stock concentration: 13.7 uM",29.7%
same,"nuclei count, normalised","[1]; measured here: cell number at 48 h, Library stock concentration: 41 uM",28.6%
same,"nuclei count, normalised","[1]; measured here: cell number at 48 h, Library stock concentration: 123 uM",29.2%
same,"nuclei count, normalised","[1]; measured here: cell number at 48 h, Library stock concentration: 370 uM",26.7%
same,"nuclei count, normalised","[1]; measured here: cell number at 48 h, Library stock concentration: 1.111 mM",28.6%
same,"nuclei count, normalised",[1]; [11],27.2%
same,"nuclei count, normalised","[1]; measured here: cell number at 48 h, Library stock concentration: 3.333 mM",26.4%
same,"nuclei count, normalised",[1]; [7],28.4%
same,"p53-positive nuclei, normalised",[2]; Library stock concentration: 500 nM,0.615% (inactive)
same,"p53-positive nuclei, normalised",[2]; Library stock concentration: 1.5 uM,7.83% (inactive)
same,"p53-positive nuclei, normalised",[2]; Library stock concentration: 4.6 uM,11.3% (inactive)
same,"p53-positive nuclei, normalised",[2]; Library stock concentration: 13.7 uM,5.37% (inactive)
same,"p53-positive nuclei, normalised",[2]; Library stock concentration: 41 uM,2.36% (inactive)
same,"p53-positive nuclei, normalised",[2]; Library stock concentration: 123 uM,1.56% (inactive)
same,"p53-positive nuclei, normalised",[2]; Library stock concentration: 370 uM,0.755% (inactive)
same,"p53-positive nuclei, normalised",[2]; Library stock concentration: 1.111 mM,1.14% (inactive)
same,"p53-positive nuclei, normalised",[2]; [12],-0.197% (inactive)
same,"p53-positive nuclei, normalised",[2]; Library stock concentration: 3.333 mM,0.0812% (inactive)
same,"p53-positive nuclei, normalised",[2]; [8],0.227% (inactive)
same,"p53-positive nuclei, normalised","[2]; measured here: p53 positive nuclei at 24 h, Library stock concentration: 500 nM",-0.0449%
same,"p53-positive nuclei, normalised","[2]; measured here: p53 positive nuclei at 24 h, Library stock concentration: 1.5 uM",0.807%
same,"p53-positive nuclei, normalised","[2]; measured here: p53 positive nuclei at 24 h, Library stock concentration: 4.6 uM",1.13%
same,"p53-positive nuclei, normalised","[2]; measured here: p53 positive nuclei at 24 h, Library stock concentration: 13.7 uM",-0.0184%
same,"p53-positive nuclei, normalised","[2]; measured here: p53 positive nuclei at 24 h, Library stock concentration: 41 uM",0.131%
same,"p53-positive nuclei, normalised","[2]; measured here: p53 positive nuclei at 24 h, Library stock concentration: 123 uM",0.31%
same,"p53-positive nuclei, normalised","[2]; measured here: p53 positive nuclei at 24 h, Library stock concentration: 370 uM",0.493%
same,"p53-positive nuclei, normalised","[2]; measured here: p53 positive nuclei at 24 h, Library stock concentration: 1.111 mM",0.16%
same,"p53-positive nuclei, normalised",[2]; [13],-0.232%
same,"p53-positive nuclei, normalised","[2]; measured here: p53 positive nuclei at 24 h, Library stock concentration: 3.333 mM",0.515%
same,"p53-positive nuclei, normalised",[2]; [9],0.00376%
Cc1[nH]c2ccccc2c1CCNCc1ccc(C=CC(=O)NO)cc1,"nuclei count, normalised",[1]; [10],37%
same,"nuclei count, normalised",[1]; [11],20.2%
same,"p53-positive nuclei, normalised",[2]; [12],107% (active)
same,"p53-positive nuclei, normalised",[2]; [13],92.9%
CN(C)Cc1ccc(S(=O)(=O)n2ccc(C=CC(=O)NO)c2)cc1,"nuclei count, normalised",[1]; [10],86.4%
same,"nuclei count, normalised",[1]; [11],84%
same,"p53-positive nuclei, normalised",[2]; [12],2.58% (inactive)
same,"p53-positive nuclei, normalised",[2]; [13],5%
Cc1[nH]c2ccccc2c1CCNC(=O)c1cccs1,"nuclei count, normalised",[1]; [10],115%
same,"nuclei count, normalised",[1]; [11],109%
same,"p53-positive nuclei, normalised",[2]; [12],-0.163% (inactive)
same,"p53-positive nuclei, normalised",[2]; [13],-0.341%
